Test results: PubChem BioAssay
Active and inactive are the calls of the source. Unless noted, no rule for the calls is given here.

Legend:
[1] = resazurin metabolic signal in HepG2 cells – cell-based, resazurin fluorescence, 24 h, PK04 Diversity Set, profiling panel (AID 1172); conditions: HepG2 viability, higher = more signal
[2] = budding yeast growth changes without added modifier – OD600, strain BY4716, 24 h, basal condition, primary screen (AID 1173); conditions: S. cerevisiae BY4716 growth, OD600, 24 h; higher = more signal, called active from +8 up or from −8 down
[3] = viability profiling in MM1S myeloma cells – cell-based, resazurin fluorescence, basal, 24 h, PK04 Diversity Set, profiling panel (AID 1174); conditions: higher = more signal, called active from +8 up or from −8 down;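 also: MM1S multiple myeloma cell line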
[4] = molecular target: Dihydroorotate dehydrogenase (quinone), mitochondrial (Plasmodium falciparum (isolate 3D7)) (UniProt Q08210); test: inhibition of P. falciparum DHODH – biochemical, C-terminal His tag, absorbance 600 nm, primary screen (AID 1175); conditions: PfDHODH enzyme, DCIP absorbance 600 nm; higher = more signal, called active from +8 up or from −8 down;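 also: recombinant parasite enzyme with a five histidine tag at its C terminus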
[5] = inhibition of PAO1 biofilm formation – strain PAO1, LB-PBS medium, absorbance 600 nm, primary screen (AID 1176); conditions: P. aeruginosa PAO1 growth/biofilm, A600, 12 h; higher = more signal
[6] = growth modulation of vineyard yeast isolate – strain RM11-1a, OD600, basal, 24 h, primary screen (AID 1177);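 also: cultures grown under basal conditions with no added stressor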; conditions: S. cerevisiae RM11-1a growth, OD600, 24 h; higher = more signal, called active from +8 up or from −8 down
[7] = growth of efflux-deficient E. coli DRC39 – strain DRC39, OD650, 24 h, E. coli filamentation inducers, primary screen (AID 1178);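 also: growth measured as culture turbidity by optical density at 650 nm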; conditions: E. coli DRC39 acrAB, higher = more signal, called active from +8 up or from −8 down
[8] = growth of efflux-deficient E. coli DRC39 – strain DRC39, OD650, 48 h, E. coli filamentation inducers, primary screen (AID 1179);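 also: screen aims at cell division blockers that make cells filament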; conditions: E. coli DRC39 delta-acrAB growth, higher = more signal, called active from +8 up or from −8 down
[9] = viability profiling in RPMI8226 myeloma cells – cell-based, resazurin fluorescence, basal, 24 h, PK04 Diversity Set, profiling panel (AID 1180); conditions: higher = more signal;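 also: RPMI8826 multiple myeloma cell line at 5000 cells per well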
[10] = molecular target: E3 ubiquitin-protein ligase XIAP (Homo sapiens) (UniProt P98170); test: small molecules binding XIAP protein – biophysical, small-molecule microarray, fluorescence 635 nm, primary screen (AID 1181); conditions: higher = more signal;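 also: score merges 667 nm emission and signal to noise over triplicate slides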
[11] = test system: XIP peptide (Xip251-270) binding; test: XIP fragment 251-270 binding compounds – biochemical, small-molecule microarray, fluorescence 635/667 nm, 0.1 µg/mL protein, primary screen (AID 1182); conditions: fluorescent protein binding, 635 nm, higher = more signal, called active from +8 up or from −8 down
XIP peptide (Xip251-270) = test: compounds binding XIP fragment 251-270 – biochemical, small-molecule microarray, fluorescence 635/667 nm, 0.5 µg/mL protein, primary screen (AID 1183); conditions: fluorescence 635 nm, higher = more signal
[12] = blood-stage malaria parasite viability loss – strain 3D7, DAPI fluorescence, 100 nL, primary screen (AID 1184);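 also: parasites grown inside human red blood cells in medium with human serum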; conditions: P. falciparum 3D7 growth, 3 d, higher = more signal
[13] = molecular target: Homeobox protein Hox-A13 (Mus musculus) (UniProt Q62424); test: disruptors of Hoxa13 oligonucleotide interaction – biochemical, fluorescence polarization, labeled oligonucleotide, primary screen (AID 1185); conditions: Hoxa13:DNA binding, 15 min, higher = more signal, called active from +8 up or from −8 down
Sequence of Homeobox protein Hox-A13 (Mus musculus) (Q62424 whole entry, looked up): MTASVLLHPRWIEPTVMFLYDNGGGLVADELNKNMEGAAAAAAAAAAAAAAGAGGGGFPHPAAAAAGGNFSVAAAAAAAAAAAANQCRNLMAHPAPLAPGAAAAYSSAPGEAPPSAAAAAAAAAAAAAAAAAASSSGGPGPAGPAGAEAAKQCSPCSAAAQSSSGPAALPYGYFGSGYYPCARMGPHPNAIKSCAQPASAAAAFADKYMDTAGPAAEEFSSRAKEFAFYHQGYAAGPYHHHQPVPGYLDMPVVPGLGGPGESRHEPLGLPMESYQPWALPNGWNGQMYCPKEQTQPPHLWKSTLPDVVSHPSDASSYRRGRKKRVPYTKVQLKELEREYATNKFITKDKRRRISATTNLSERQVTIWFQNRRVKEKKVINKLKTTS

Sequence of E3 ubiquitin-protein ligase XIAP (Homo sapiens) (P98170 whole entry, looked up, the tested form may be a part): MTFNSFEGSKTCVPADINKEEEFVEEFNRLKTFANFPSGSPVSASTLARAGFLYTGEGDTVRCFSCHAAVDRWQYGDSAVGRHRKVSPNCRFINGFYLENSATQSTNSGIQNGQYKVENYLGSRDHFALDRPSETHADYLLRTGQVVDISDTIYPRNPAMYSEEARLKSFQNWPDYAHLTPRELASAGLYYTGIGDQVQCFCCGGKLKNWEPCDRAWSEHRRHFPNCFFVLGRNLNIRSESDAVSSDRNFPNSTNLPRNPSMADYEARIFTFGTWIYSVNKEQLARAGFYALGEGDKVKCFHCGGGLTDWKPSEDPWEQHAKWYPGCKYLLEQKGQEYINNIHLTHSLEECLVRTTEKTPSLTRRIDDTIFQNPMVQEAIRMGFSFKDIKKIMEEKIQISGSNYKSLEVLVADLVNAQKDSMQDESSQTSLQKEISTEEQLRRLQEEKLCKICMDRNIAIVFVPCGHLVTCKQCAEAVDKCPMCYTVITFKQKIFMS
Sequence of Dihydroorotate dehydrogenase (quinone), mitochondrial (Plasmodium falciparum (isolate 3D7)) (Q08210 whole entry, looked up): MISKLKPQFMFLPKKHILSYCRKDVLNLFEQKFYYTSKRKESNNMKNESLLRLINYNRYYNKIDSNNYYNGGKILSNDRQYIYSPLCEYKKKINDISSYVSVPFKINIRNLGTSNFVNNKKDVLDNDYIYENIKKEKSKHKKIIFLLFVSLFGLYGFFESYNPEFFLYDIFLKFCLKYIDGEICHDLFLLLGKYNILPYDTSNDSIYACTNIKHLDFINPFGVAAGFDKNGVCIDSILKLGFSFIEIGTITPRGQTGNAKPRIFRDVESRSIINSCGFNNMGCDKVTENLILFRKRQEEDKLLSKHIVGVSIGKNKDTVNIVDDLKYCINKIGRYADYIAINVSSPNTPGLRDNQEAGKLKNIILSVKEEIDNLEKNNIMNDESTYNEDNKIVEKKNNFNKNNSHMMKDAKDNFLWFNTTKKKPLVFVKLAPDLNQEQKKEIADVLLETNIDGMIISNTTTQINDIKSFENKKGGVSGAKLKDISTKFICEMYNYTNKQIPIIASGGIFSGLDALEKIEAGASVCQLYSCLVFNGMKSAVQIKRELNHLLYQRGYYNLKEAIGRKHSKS

Row | Structure (SMILES) | z-score [1] | z-score [2] | z-score [3] | composite z-score [4] | z-score [5] | z-score [6] | z-score [7] | z-score [8] | z-score [9] | composite z-score [10] | composite z-score [11] | composite z-score (XIP peptide (Xip251-270)) | z-score [12] | z-score [13]
1 | O=C(NN=C1C[C@@H](O)[C@@H](O)[C@@H]2[C@@H]3C(=O)N(C4CCCCC4)C(=O)[C@@H]3CC[C@H]12)OCc1ccccc1 | -0.383 | 0.112 (inactive) | -0.531 (inactive) | -0.135 (inactive) | 0.307 (inactive) | -0.182 (inactive) | 0.061 (inactive) | -0.0133 (inactive) | -0.901 | 0.0942 | -0.142 (inactive) | 0.109 | -0.0276 | -5.03 (inactive)
2 | CO[C@H]1COC(=O)CC=C[C@H](C)[C@@H](OC)COC(=O)[C@@H](C)COC(=O)CC=C[C@@H]1C | -0.0033 | -1.2 (inactive) | 0.277 (inactive) | 0.151 (inactive) | -0.92 (inactive) | -0.288 (inactive) | 0.224 (inactive) | -0.979 (inactive) | 0.721 | -0.142 | -0.0653 (inactive) | -0.396 | -0.276 | -1.42 (inactive)
3 | COC(=O)[C@H](C)NC(=O)CCC1CC(OC(=O)NCCc2ccc(F)cc2)CC2(CCCC(COC(=O)NCCC(C)C)O2)O1 (some centres undefined) | -0.666 | -1.27 (inactive) | 0.711 (inactive) | -2.05 (inactive) | 0.675 (inactive) | -1.15 (inactive) | 0.29 (inactive) | -0.947 (inactive) | 0.967 | -0.102 | 0.162 (inactive) | 0.74 | -0.861 | -6.77 (inactive)
4 | Cc1cc2c(nc1C)CCCCN2CC(C)ON=C[C@@H](C)[C@H](OCc1ccccc1)C(C)C (some centres undefined) | 1.48 | -5.49 (inactive) | 0.674 (inactive) | -0.983 (inactive) | 0.675 (inactive) | -1.02 (inactive) | -0.152 (inactive) | -0.4 (inactive) | 1.4 | 0.0856 | -0.398 (inactive) | -0.0948 | -0.109 | -3.66 (inactive)
5 | CCOC(=O)[C@H](Cc1ccccc1)NC(=O)CCC1CC(OC(=O)NCc2cccc3ccccc23)CC2(CCCC(COC(=O)NCCC(C)C)O2)O1 (some centres undefined) | 1.15 | -1.07 (inactive) | 1.3 (inactive) | -0.619 (inactive) | 0.238 (inactive) | -0.886 (inactive) | -0.427 (inactive) | 0.319 (inactive) | 1.82 | 0.0867 | 0.646 (inactive) | 0.027 | 0.0857 | -5.99 (inactive)
6 | CO[C@H]1COC(=O)[C@@H](C)COC(=O)[C@@H](OCc2ccccc2)C=C[C@@H]1C | 0.409 | -0.471 (inactive) | 0.687 (inactive) | 0.976 (inactive) | -0.601 (inactive) | 1.14 (inactive) | 0.334 (inactive) | -0.183 (inactive) | 0.681 | 0.131 | 0.224 (inactive) | 0.204 | -0.66 | -0.618 (inactive)
7 | O=C(NN=C1C[C@@H](O)[C@@H](O)[C@@H]2[C@@H]3C(=O)N(C4CCCCC4)C(=O)[C@@H]3CC[C@@H]12)OCc1ccccc1 | -0.141 | -0.922 (inactive) | -0.0864 (inactive) | -0.223 (inactive) | -0.814 (inactive) | 0.0487 (inactive) | 0.193 (inactive) | 0.332 (inactive) | -0.678 | -0.505 | 0.152 (inactive) | -0.0414 | -0.321 | -3.09 (inactive)
8 | O=C1C[C@@H](O)[C@@H](O)[C@@H]2[C@@H]3C(=O)N(c4cccc(Oc5ccccc5)c4)C(=O)[C@@H]3CC[C@H]12 | 0.0515 | 0.251 (inactive) | 0.0257 (inactive) | 0.0371 (inactive) | -0.601 (inactive) | 0.132 (inactive) | -0.539 (inactive) | -0.389 (inactive) | 0.0381 | -0.0448 | 0.0532 (inactive) | 0.111 | 1.33 | -0.14 (inactive)
9 | C[C@H]1Cc2c(COc3ccccc3)nc3c(c2CO1)CN(CCOc1ccccc1)CC3 | -0.503 | -3.09 (inactive) | 0.598 (inactive) | -0.555 (inactive) | 1.69 (inactive) | -0.466 (inactive) | 1.52 (inactive) | 0.996 (inactive) | 0.961 | -0.0767 | -0.279 (inactive) | 0.692 | 0.668 | -5.49 (inactive)
10 | C#CCCCON=C1C[C@@H](O)[C@@H](O)[C@@H]2[C@@H]3C(=O)N(Cc4ccccc4)C(=O)[C@@H]3CC[C@@H]12 | 0.71 | -0.878 (inactive) | 0.736 (inactive) | -1.23 (inactive) | -0.601 (inactive) | -0.0952 (inactive) | 0.777 (inactive) | 1.2 (inactive) | 0.886 | -0.267 | -0.186 (inactive) | -0.148 | 0.542 | -0.417 (inactive)
11 | CO[C@H]1COC(=O)[C@@H](Cc2ccccc2)NC(=O)[C@@H](C)COC(=O)CCC[C@@H]1C | 0.464 | -0.916 (inactive) | 1.18 (inactive) | -1.7 (inactive) | -1.24 (inactive) | -0.726 (inactive) | 0.285 (inactive) | 1.39 (inactive) | 0.759 | -0.0918 | 0.0283 (inactive) | 0.171 | -0.0331 | -0.733 (inactive)
